Laboratory results published in ChEMBL document CHEMBL4888484, “Replenishing the malaria drug discovery pipeline: Screening and hit evaluation of the MMV Hit Generation Library 1 (HGL1) against asexual blood stage Plasmodium falciparum ,using a nano luciferase reporter read-out” (2022).
About 540 (0.36%) of roughly 150,000 compounds showed an effect of 50% or more. The sample holds strong results, similar compounds and a random draw of the others, so the mix is not that of the screen.

System: Plasmodium falciparum
Assay: Primary screen in NF54 nanoGlo assay, in single point, at 2uM, 72h; a lower Z score goes with more inhibition
Assay type: functional, Erythrocyte
Details: timepoint 72 hour

Question: Which results are given for `NS(=O)(=O)c1ccc(CCNc2nc(-c3ccccc3)nc3ccccc23)cc1`?
Answer: % Inhibition: 39%; Z score: 0.27

Question: For `CN1CCC(N(C)CC(NCC2CCC=CO2)c2ccccc2)CC1` (stereo unspecified), which “% Inhibition” value is on record?
Answer: The value was -4%.

Question: And the Z score?
Answer: Its Z score is 0.49.

Question: What does the source list for `COc1ccc(CCc2nc(NC(=O)C(C)C)n[nH]2)cc1OC`?
Answer: % Inhibition: 13%; Z score: -1.63

Question: With `c1ccc2c(c1)CCCC2N1CCCC(Cn2cncn2)C1` (stereo unspecified) as the molecule, how does the “% Inhibition” value read?
Answer: Its value is -9%.

Question: What about the Z score of the same molecule?
Answer: Its Z score is 1.31.

Question: With `CCN1C(=O)c2ccccc2N2C(=O)CC[C@@]12C(=O)Nc1nccs1` as the molecule, how does the “% Inhibition” value read?
Answer: Its value is 8%.

Question: What about the Z score of the same molecule?
Answer: Its Z score is -0.95.

Question: For `Cc1nc(-c2ccco2)ccc1C(=O)N[C@@H](C)c1nnnn1C`, which “% Inhibition” value is on record?
Answer: Its value is -12%.

Question: And the Z score?
Answer: The Z score was 1.8.

Question: For `O=C(NCCN1CCC[C@H](CO)C1)c1cccc(-c2ccc3occc3c2)c1`, which “% Inhibition” value is on record?
Answer: The value was -3%.

Question: And the Z score?
Answer: Its Z score is 0.37.

Question: How did the “% Inhibition” value turn out when `CCN(CC)C(=O)c1cnc2snc(C)c2c1N1CCC(C(=O)Nc2cc(F)ccc2F)CC1` was run?
Answer: Its value is 6%.

Question: What about the Z score of the same molecule?
Answer: Its Z score is -0.96.

Question: Which results are given for `CC(C)(C)n1cnc(C(=O)N2CCCC23CCCCC3)n1`?
Answer: % Inhibition: 0%; Z score: -0.06

Question: With `Cc1ccc(-n2nc3c(=O)n([C@@H](C)C(=O)NCc4ccc(Cl)cc4)nc(C)c3c2C)cc1` as the molecule, how does the “% Inhibition” value read?
Answer: Its value is 10%.

Question: And the Z score?
Answer: The Z score was -1.13.

Question: Which “% Inhibition” value does the source give for `O=C1CCCCN1CCC(=O)N1CCc2onc(-c3cccc4ccccc34)c2C1` here?
Answer: Its value is -1%.

Question: What about the Z score of the same molecule?
Answer: The Z score was 0.1.

Question: `CCc1cc(N2CCN(CCc3ccccc3)C(=O)C2)ncn1` was tested. Which “% Inhibition” value did it give?
Answer: The value was -15%.

Question: And the Z score?
Answer: Its Z score is 2.

Question: For `CC(C)(C)OC(=O)N1CC2CC(=O)CC1C2` (stereo unspecified), which “% Inhibition” value is on record?
Answer: Its value is 3%.

Question: What about the Z score of the same molecule?
Answer: The Z score was -0.39.

Question: Which “% Inhibition” value does the source give for `CCN1C(=O)c2ccccc2N2C(=O)CC[C@@]12C(=O)Nc1cccc(OC)c1` here?
Answer: Its value is 92%.

Question: What about the Z score of the same molecule?
Answer: The Z score was -11.06.

Question: `CCOC(=O)c1ccc(NC(=O)CC2CCC2)cn1` was tested. Which “% Inhibition” value did it give?
Answer: Its value is 3%.

Question: And the Z score?
Answer: Its Z score is -0.29.

Question: What does the source list for `Cc1nc(C(=O)Nc2[nH]c(=O)ncc2F)c(-c2ccccc2)o1`?
Answer: % Inhibition: 80%; Z score: -7.61

Question: Which results are given for `CN(C)c1nc(N)cc(-c2ccc(-n3cccn3)cc2)n1`?
Answer: % Inhibition: -1%; Z score: 0.21

Question: `Cc1nc(C)c(CC(=O)N2CCN(c3ccccc3)CC2)c(=O)[nH]1` was tested. Which “% Inhibition” value did it give?
Answer: Its value is -33%.

Question: What about the Z score of the same molecule?
Answer: Its Z score is 3.87.

Question: `C=C(C)C(=O)Nc1ccc(Cc2ccc(NC(=O)C(=C)C)c(O)c2)cc1O` was tested. Which “% Inhibition” value did it give?
Answer: The value was 0%.

Question: And the Z score?
Answer: Its Z score is -0.04.

Question: Which “% Inhibition” value does the source give for `Cc1c(CN(C)C(=O)c2ccc(-c3ccc4c(c3)OCC4)cc2)cnn1C` here?
Answer: The value was -20%.

Question: And the Z score?
Answer: Its Z score is 2.12.

Question: `CN1CCN(S(=O)(=O)N[C@@H](CO)c2ccc(F)cc2)CC1` was tested. Which “% Inhibition” value did it give?
Answer: The value was -12%.

Question: What about the Z score of the same molecule?
Answer: Its Z score is 2.47.

Question: `C[C@@H](CNc1nc(-c2ccccc2)nc2nc(-c3ccc(Cl)cc3)oc12)N1CCOCC1` was tested. Which “% Inhibition” value did it give?
Answer: Its value is -17%.

Question: What about the Z score of the same molecule?
Answer: The Z score was 2.25.

Question: With `NC(=O)C[C@H]1CCN(c2nc(-c3ccccn3)nc3c2CCC3)C1` as the molecule, how does the “% Inhibition” value read?
Answer: The value was -8%.

Question: And the Z score?
Answer: The Z score was 1.56.

Question: Which “% Inhibition” value does the source give for `O=c1[nH]nc(-c2ccc(Cl)cc2)c2cn(-c3ccc(Cl)cc3)nc12` here?
Answer: Its value is -14%.

Question: And the Z score?
Answer: Its Z score is 1.65.

Question: For `Cn1nnc(CNC[C@H](O)c2ccc(Cl)c(Cl)c2)n1`, which “% Inhibition” value is on record?
Answer: The value was 5%.

Question: What about the Z score of the same molecule?
Answer: The Z score was -1.08.

Question: For `O=S1(=O)NC[C@H](O)CNC[C@@]2(COc3cc(-c4ccccc4)ccc31)C[C@@H](O)[C@@H](O)C2`, which “% Inhibition” value is on record?
Answer: Its value is -14%.

Question: And the Z score?
Answer: The Z score was 1.78.

Question: Which results are given for `CCOC(=O)N1CCC(n2ccnc2-c2nccn2C(C)C)CC1`?
Answer: % Inhibition: -11%; Z score: 1.32

Question: What does the source list for `Cc1nn(C)cc1CN(Cc1ccncc1)C1CCCCC1`?
Answer: % Inhibition: 8%; Z score: -1.12

Question: What does the source list for `CC1CC(N)CCN1C(=O)c1cccc(-c2noc(C3CC3)n2)c1` (stereo unspecified)?
Answer: % Inhibition: 56%; Z score: 0.5

Question: For `O=C(CN1C(=O)CCC1=O)N1CCN(S(=O)(=O)c2ccc(Br)cc2)CC1`, which “% Inhibition” value is on record?
Answer: Its value is -14%.

Question: And the Z score?
Answer: Its Z score is 1.24.

Question: For `Cc1cc(N(C)CCC2CC2)nc([C@H](C)N(C)CCC2CC2)n1`, which “% Inhibition” value is on record?
Answer: Its value is 59%.

Question: What about the Z score of the same molecule?
Answer: The Z score was -9.38.

Question: For `C[C@@H]1CN(CCCCO)CCN1C(=O)OC(C)(C)C`, which “% Inhibition” value is on record?
Answer: Its value is -1%.

Question: What about the Z score of the same molecule?
Answer: The Z score was 0.08.

Question: For `COCCC(CNC(C)c1nccnc1C)NC(=O)OC(C)(C)C` (stereo unspecified), which “% Inhibition” value is on record?
Answer: The value was -12%.

Question: What about the Z score of the same molecule?
Answer: The Z score was 1.51.

Question: `NC(=O)CO[C@H]1CCOC[C@H]1NC(=O)c1ccc(Oc2ccccc2)o1` was tested. Which “% Inhibition” value did it give?
Answer: The value was 4%.

Question: And the Z score?
Answer: Its Z score is -0.64.

Question: What does the source list for `Cc1ccccc1C(=O)N1C(C(=O)NC(C)c2ccccc2)COC12CCN(C(=O)CC(C)(C)C)CC2` (stereo unspecified)?
Answer: % Inhibition: -5%; Z score: 0.47

Question: `O=C(N[C@H]1CCc2[nH]c3ccc(Br)cc3c2C1)c1ccc(Cl)c(Cl)c1` was tested. Which “% Inhibition” value did it give?
Answer: Its value is -9%.

Question: And the Z score?
Answer: The Z score was 1.26.

Question: With `CCc1c2c(=O)n(-c3nc4ccccc4s3)[nH]c2cc(=O)n1CCCN1CCOCC1` as the molecule, how does the “% Inhibition” value read?
Answer: The value was 81%.

Question: And the Z score?
Answer: The Z score was -10.48.

Question: For `Brc1ccc(-c2nc(Cn3ccnn3)co2)cc1`, which “% Inhibition” value is on record?
Answer: The value was -11%.

Question: What about the Z score of the same molecule?
Answer: The Z score was 1.68.

Question: `CCOC1CC(NCc2c[nH]nc2-c2cccnc2)C12CCC2` (stereo unspecified) was tested. Which “% Inhibition” value did it give?
Answer: Its value is -10%.

Question: What about the Z score of the same molecule?
Answer: Its Z score is 1.18.

Question: Which results are given for `CC1(C)C2CCC1(C)C(OC(=O)CN1CCCCCC1)C2` (stereo unspecified)?
Answer: % Inhibition: 0%; Z score: -0.02

Question: How did the “% Inhibition” value turn out when `O=C(COc1ccc(Br)cc1)Nc1ccc2c(c1)OCCCO2` was run?
Answer: The value was -9%.

Question: What about the Z score of the same molecule?
Answer: The Z score was 0.79.

Question: Which “% Inhibition” value does the source give for `CCc1noc(Cc2c(C)nn(-c3ccccc3)c2C)n1` here?
Answer: The value was -5%.

Question: What about the Z score of the same molecule?
Answer: Its Z score is 0.89.

Question: For `c1cc(-c2nc3cc4ccccc4cc3[nH]2)nc(-c2nc3cc4ccccc4cc3[nH]2)c1`, which “% Inhibition” value is on record?
Answer: The value was 100%.

Question: And the Z score?
Answer: The Z score was -18.05.

Question: How did the “% Inhibition” value turn out when `COc1ccccc1CNc1nc2[nH]c3c(c(=O)n2n1)CCCC3` was run?
Answer: The value was 8%.

Question: And the Z score?
Answer: The Z score was -0.7.

Question: How did the “% Inhibition” value turn out when `FC(F)(F)c1ccnc(Nc2ccc3c(c2)OCO3)n1` was run?
Answer: Its value is -4%.

Question: And the Z score?
Answer: The Z score was 0.56.

Question: Which results are given for `Cc1ncc2ncccc2c1Br`?
Answer: % Inhibition: -4%; Z score: 0.8

Question: For `Cc1ccc(S(=O)(=O)c2c(NS(=O)(=O)c3ccccc3)n(CCc3ccccc3)c3nc4ccccc4nc23)cc1`, which “% Inhibition” value is on record?
Answer: Its value is 99%.

Question: And the Z score?
Answer: Its Z score is -11.17.

Question: For `COc1ccc(Cl)cc1-c1c(N2CCCC2)cn[nH]c1=O`, which “% Inhibition” value is on record?
Answer: Its value is 1%.

Question: And the Z score?
Answer: The Z score was -0.09.

Question: Which “% Inhibition” value does the source give for `CCN(c1noc(C2CCN(C(=O)C(C)C)CC2)n1)C(C)C` here?
Answer: The value was -18%.

Question: What about the Z score of the same molecule?
Answer: Its Z score is 2.32.

Question: Which “% Inhibition” value does the source give for `CN1CC2(CCN(C(=O)c3ccccc3O)CC2)C[C@@H](c2ccccc2)C1=O` here?
Answer: Its value is -14%.

Question: And the Z score?
Answer: The Z score was 1.81.

Question: For `COc1ccccc1Oc1cn[nH]c1-c1ccc(OCc2ccccc2C)cc1O`, which “% Inhibition” value is on record?
Answer: Its value is -7%.

Question: And the Z score?
Answer: The Z score was 0.65.

Question: With `COc1ccc(Nc2nc(COC(=O)Cn3cnc4c3c(=O)n(C)c(=O)n4C)cs2)cc1` as the molecule, how does the “% Inhibition” value read?
Answer: Its value is -6%.

Question: And the Z score?
Answer: The Z score was 0.88.

Question: With `Cc1nc(N2C(=O)N(C)C3(CCCC3)C2=O)oc1C` as the molecule, how does the “% Inhibition” value read?
Answer: The value was 3%.

Question: And the Z score?
Answer: The Z score was -0.31.
